Source: PubChem BioAssay (NCATS)
Results filed as inconclusive are left out. Calls of active or inactive are those of the source. Calls follow the shape of the dose curve; as a rule, active = well fitted cell-killing curve with a large enough effect; inconclusive = small, poorly fitted or top-dose-only effect, or effect the other way; inactive = no such curve, though single readings can be large or run the other way.

Experiments:
[1] = Quantitative High-Throughput drug screen in 47 multiple myeloma cell lines against the NCATS MIPE library collection: SKMM1_PLB cell viability assay (AID 1919863); details: SKMM1 myeloma viability, CellTiter-Glo ATP, 48 h; viability: active compounds read low; also: nearly all actives have a fitted effect of over 35% in size
Summary of the method: (§1)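 ATP-based luminescence (CellTiter-Glo, 5 min RT incubation) quantified surviving cells following two days' treatment with MIPE 4.0 agents at 37 °C, 5% CO2.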

[2] = Quantitative High-Throughput drug screen in 47 multiple myeloma cell lines against the NCATS MIPE library collection: XG6_PLB cell viability assay (AID 1919865); also: nearly all actives have a fitted effect of over 40% in size
Summary of the method: as §1

[3] = Quantitative High-Throughput drug screen in 47 multiple myeloma cell lines against the NCATS MIPE library collection: PCM6_Riken cell viability assay (AID 1919870); also: nearly all actives have a fitted effect of over 30% in size
Summary of the method: as §1

[4] = Quantitative High-Throughput drug screen in 47 multiple myeloma cell lines against the NCATS MIPE library collection: OPM2_DSMZ cell viability assay (AID 1919872); also: nearly all actives have a fitted effect of over 30% in size
Summary of the method: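 Myeloma cells (500 per well) were exposed to MIPE 4.0 compounds by pin transfer and incubated 48 hours at 37C, 5% CO2. Viability was read as ATP by CellTiter-Glo luminescence, normalised to DMSO (100%) and media-only (0%) wells.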

[5] = Quantitative High-Throughput drug screen in 47 multiple myeloma cell lines against the NCATS MIPE library collection: OPM1_PLB cell viability assay (AID 1918989); also: nearly all actives have a fitted effect of over 40% in size
Summary of the method: as §1

[6] = Quantitative High-Throughput drug screen in 47 multiple myeloma cell lines against the NCATS MIPE library collection: VP6_DJ cell viability assay (AID 1919867); also: nearly all actives have a fitted effect of over 40% in size
Summary of the method: as §1

[7] = Quantitative High-Throughput drug screen in 47 multiple myeloma cell lines against the NCATS MIPE library collection: UTMC2_PLB cell viability assay (AID 1919868); details: CellTiter-Glo ATP luminescence, 48 h; viability (% of DMSO control): at 45.8 µM (top of the series); also: nearly all actives have a fitted effect of over 55% in size
Summary of the method: as §1

[8] = Quantitative High-Throughput drug screen in 47 multiple myeloma cell lines against the NCATS MIPE library collection: PE2_PLB cell viability assay (AID 1919869); also: nearly all actives have a fitted effect of over 35% in size
Summary of the method: as §1

[9] = Quantitative High-Throughput drug screen in 47 multiple myeloma cell lines against the NCATS MIPE library collection: RPMI8226_ATCC cell viability assay (AID 1919871); also: nearly all actives have a fitted effect of over 30% in size
Summary of the method: as §1

[10] = Quantitative High-Throughput drug screen in 47 multiple myeloma cell lines against the NCATS MIPE library collection: KMS11_JCRBsus cell viability assay (AID 1919873); also: nearly all actives have a fitted effect of over 50% in size
Summary of the method: as §1

[11] = Quantitative High-Throughput drug screen in 47 multiple myeloma cell lines against the NCATS MIPE library collection: KMS28BM_JCRB cell viability assay (AID 1919874); also: nearly all actives have a fitted effect of over 35% in size
Summary of the method: as §1

[12] = Quantitative High-Throughput drug screen in 47 multiple myeloma cell lines against the NCATS MIPE library collection: U266_ATCC cell viability assay (AID 1919864); also: nearly all actives have a fitted effect of over 35% in size
Summary of the method: as §1

[13] = Quantitative High-Throughput drug screen in 47 multiple myeloma cell lines against the NCATS MIPE library collection: XG1_PLB cell viability assay (AID 1919866); also: nearly all actives have a fitted effect of over 35% in size
Summary of the method: as §1
Potency is read from the fitted curve at half-maximal effect.

COc1ncc(-c2ccc3nccc(-c4ccnnc4)c3c2)cc1NS(=O)(=O)c1ccc(F)cc1F
active: Potency [1] 0.0118 µM | Potency [2] 0.0187 µM | Potency [3] 0.0332 µM | Potency [4] 0.0026 µM

NC(=O)c1cccc2[nH]c(-c3ccc([C@H]4CCCN4)cc3F)nc12
active: Potency [5] 14.8 µM | Potency [6] 14.8 µM | Potency [8] 16.6 µM
inactive: Potency [7] | Potency [9] | Potency [4] | Potency [10] | Potency [11]

CC[C@@H]1C=C(C)C[C@H](C)C[C@H](OC)[C@H]2O[C@@](O)(C(=O)C(=O)N3CCCC[C@@H]3C(=O)O[C@H](C(C)=C[C@@H]3CC[C@H](Cl)[C@H](OC)C3)[C@H](C)[C@@H](O)CC1=O)[C@H](C)C[C@H]2OC
active: Potency [8] 20.9 µM | Potency [9] 18.7 µM
inactive: Potency [4]

NC(=O)NN=Cc1ccc([N+](=O)[O-])o1
inactive: viability [1] 122% | Potency [4] | Potency [10] | Potency [11]
active: Potency [6] 14.8 µM

O=C(O)c1ccccc1C(=O)Nc1ccc(-c2ccccc2)cc1
inactive: Potency [12] | Potency [7] | Potency [8] | Potency [3] | Potency [9] | Potency [4] | Potency [10] | Potency [11]

Clc1ccc(CCC(Cn2ccnc2)Sc2c(Cl)cccc2Cl)cc1 (configuration not stated)
inactive: Potency [12]
active: Potency [2] 23.5 µM | Potency [6] 26.4 µM | Potency [7] 18.7 µM | Potency [8] 20.9 µM | Potency [3] 18.7 µM | Potency [10] 20.9 µM

CC(C)(C)c1cc(C(=O)O)c(NC(=O)Nc2ccc3[nH]ncc3c2)s1
active: Potency [8] 16.6 µM
inactive: Potency [2] | Potency [13] | Potency [6] | Potency [7] | Potency [3] | Potency [9] | Potency [4] | Potency [10]

CN(C)Cc1ccc(-c2nc3cccc4c3n2CCNC4=O)cc1
active: Potency [2] 16.6 µM | Potency [13] 20.9 µM | Potency [6] 14.8 µM | Potency [8] 20.9 µM | Potency [3] 14.8 µM | Potency [10] 26.4 µM

CCOC(CN1C(=O)[C@](CC(=O)Nc2ccc(C)cc2)(NC(=O)Nc2ccc(C)cc2)c2ccccc21)OCC
active: Potency [6] 26.4 µM | Potency [8] 23.5 µM | Potency [10] 26.4 µM
inactive: viability [1] 93.3% | Potency [4]

Clc1ccc(COC(Cn2ccnc2)c2ccc(Cl)cc2Cl)cc1 (configuration not stated)
inactive: Potency [4]
active: Potency [13] 18.7 µM | Potency [6] 20.9 µM | Potency [3] 20.9 µM

CC1(C)S[C@H]2[C@H](NC(=O)[C@@H](N)c3ccc(O)cc3)C(=O)N2[C@@H]1C(=O)O
inactive: Potency [8] | Potency [4]
active: Potency [12] 11.8 µM | Potency [2] 2.64 µM | Potency [6] 0.0743 µM | Potency [3] 1.87 µM | Potency [10] 18.7 µM | Potency [11] 5.9 µM

CS(=O)(=O)N(Cc1ccco1)CC(O)Cn1c2ccccc2c2ccccc21 (configuration not stated)
active: Potency [12] 18.7 µM | Potency [13] 20.9 µM | Potency [8] 16.6 µM | Potency [11] 26.4 µM
inactive: Potency [2] | Potency [7] | Potency [9]

CO[C@H]1C[C@@H]2CC[C@@H](C)[C@@](O)(O2)C(=O)C(=O)N2CCCC[C@@H]2C(=O)O[C@H]([C@H](C)C[C@@H]2CC[C@H](OC(=O)C(C)(CO)CO)[C@H](OC)C2)CC(=O)[C@H](C)C=C(C)[C@@H](O)[C@@H](OC)C(=O)[C@H](C)C[C@H](C)C=CC=CC=C1C
active: Potency [6] 20.9 µM

C[N+](C)(C)CC(=O)O
inactive: Potency [12] | Potency [2] | Potency [13] | Potency [8] | Potency [3] | Potency [10] | Potency [11]

C[C@]12CCC3c4ccc(O)cc4CCC3C1CCC2=O (some centres not stated)
active: Potency [9] 20.9 µM | Potency [10] 26.4 µM | Potency [11] 20.9 µM
inactive: Potency [12] | Potency [2] | Potency [13] | Potency [8] | Potency [3] | Potency [4]

CC(C)OC(=O)C(C)(C)Oc1ccc(C(=O)c2ccc(Cl)cc2)cc1
active: Potency [12] 11.8 µM | Potency [6] 26.4 µM | Potency [8] 20.9 µM
inactive: Potency [2] | Potency [7] | Potency [11]

O=c1c(O)c(-c2ccc(O)cc2)oc2cc(O)cc(O)c12
active: Potency [2] 14.8 µM | Potency [13] 16.6 µM | Potency [6] 16.6 µM | Potency [3] 18.7 µM | Potency [11] 4.69 µM

C[C@H](NC(=O)c1sccc1OCc1ccc(Cl)cc1)c1ccccc1
active: Potency [1] 18.7 µM | Potency [8] 18.7 µM | Potency [4] 18.7 µM | Potency [10] 7.43 µM

O=C1NC(=O)C(=Cc2cccc(C(F)(F)F)c2)S1
inactive: Potency [4] | Potency [11]
active: Potency [1] 14.8 µM | Potency [2] 20.9 µM

CN(C)C1CCN(C(=O)c2ccc(NC(=O)Nc3nc(N4CCOCC4)nc(N4CCOCC4)n3)cc2)CC1
active: Potency [9] 0.0093 µM | Potency [4] 0.0209 µM

CC=CC[C@@H](C)C(=O)[C@H]1C(=O)N[C@@H](C(C)C)C(=O)N(C)CC(=O)N(C)[C@@H](CC(C)C)C(=O)N[C@@H](C(C)C)C(=O)N(C)[C@@H](CC(C)C)C(=O)N[C@@H](C)C(=O)N[C@H](C)C(=O)N(C)[C@@H](CC(C)C)C(=O)N(C)[C@@H](CC(C)C)C(=O)N(C)[C@@H](C(C)C)C(=O)N1C
active: Potency [1] 14.8 µM | Potency [9] 13.2 µM | Potency [10] 14.8 µM

Cc1ccc(/C=N/NC(=O)c2ccccc2Oc2ccccc2)o1
inactive: Potency [6]
active: Potency [13] 11.8 µM | Potency [4] 20.9 µM | Potency [10] 9.35 µM

CC(=O)Oc1cc2c(s1)CCN(C(C(=O)C1CC1)c1ccccc1F)C2 (configuration not stated)
active: Potency [12] 8.33 µM | Potency [2] 2.64 µM | Potency [6] 1.32 µM | Potency [7] 2.96 µM | Potency [3] 1.48 µM

C=CCc1ccc(O)c(-c2ccc(O)c(CC=C)c2)c1
active: Potency [12] 16.6 µM | Potency [2] 14.8 µM | Potency [13] 18.7 µM | Potency [6] 20.9 µM | Potency [8] 18.7 µM | Potency [3] 20.9 µM | Potency [11] 23.5 µM

COC(=O)N[C@H](C(=O)N1CCC[C@@H]1c1ncc(-c2ccc(-c3ccc(-c4cnc([C@@H]5CCCN5C(=O)[C@@H](NC(=O)OC)C(C)C)[nH]4)cc3)cc2)[nH]1)C(C)C
inactive: Potency [7]
active: Potency [2] 26.4 µM | Potency [3] 26.4 µM | Potency [9] 20.9 µM | Potency [10] 26.4 µM | Potency [11] 20.9 µM

NC(=O)c1cnc(-c2ccc(C3(N)CCC3)cc2)c(-c2ccccc2)c1
inactive: Potency [13]
active: Potency [2] 16.6 µM | Potency [6] 13.2 µM | Potency [8] 5.9 µM | Potency [3] 1.32 µM | Potency [4] 20.9 µM

c1cc(-c2sc(-c3ccncc3)c(-c3ccncc3)c2-c2ccncc2)ccn1
inactive: Potency [9] | Potency [4] | Potency [10] | Potency [11]
active: Potency [13] 11.8 µM | Potency [6] 9.35 µM | Potency [8] 14.8 µM

N[C@@]1(C(=O)O)CS(=O)(=O)[C@H]2[C@H](C(=O)O)[C@H]21
active: Potency [12] 4.18 µM
inactive: Potency [9] | Potency [4] | Potency [10] | Potency [11]

O=C(NOCC(O)CO)c1cc(Br)c(F)c(F)c1Nc1ccc(I)cc1F (configuration not stated)
active: Potency [2] 2.35 µM
inactive: Potency [12] | Potency [9] | Potency [4]

O=C1NC(=O)C(=Cc2ccc(-c3ccc(F)cc3)o2)S1
inactive: Potency [12] | Potency [7] | Potency [4] | Potency [10] | Potency [11]
active: Potency [2] 18.7 µM | Potency [6] 14.8 µM | Potency [8] 8.33 µM | Potency [3] 7.43 µM

OC[C@H]1O[C@@H](Oc2cc(O)cc(C=Cc3ccc(O)cc3)c2)[C@H](O)[C@@H](O)[C@H]1O
inactive: Potency [12] | Potency [7] | Potency [8] | Potency [9] | Potency [4] | Potency [10] | Potency [11]

COc1cc(N2CCC(N3CCN(C)CC3)CC2)ccc1Nc1ncc(Cl)c(Nc2ccccc2S(=O)(=O)C(C)C)n1
inactive: Potency [7]

CC=CCC(C)C(O)C1C(=O)NC(CC)C(=O)N(C)CC(=O)N(C)C(CC(C)C)C(=O)NC(C(C)C)C(=O)N(C)C(CC(C)C)C(=O)NC(C)C(=O)NC(C)C(=O)N(C)C(CC(C)C)C(=O)N(C)C(CC(C)C)C(=O)N(C)C(C(C)C)C(=O)N1C (configuration not stated)
inactive: Potency [12] | Potency [10]

COC(=O)C1=CO[C@@H](O)[C@@H]2C(CO)=CC[C@@H]12
active: Potency [8] 20.9 µM

O=C(N[C@@H](c1ccccc1)[C@@H]1CCCCN1)c1cccc(C(F)(F)F)c1Cl
active: Potency [3] 23.5 µM | Potency [9] 1.66 µM
inactive: Potency [7] | Potency [10] | Potency [11]

O=C(Nc1ccccc1Br)N[C@@H]1CCN(c2ccc(C(F)(F)F)cn2)C1
inactive: Potency [4]
active: Potency [2] 23.5 µM | Potency [6] 18.7 µM | Potency [8] 18.7 µM | Potency [11] 20.9 µM

CN1C[C@H]2c3ccccc3Oc3ccc(Cl)cc3[C@@H]2C1
inactive: Potency [12] | Potency [2] | Potency [9] | Potency [4]
active: Potency [6] 4.18 µM | Potency [3] 11.8 µM

CC#CCn1c(N2CCC[C@@H](N)C2)nc2c1c(=O)n(Cc1nc(C)c3ccccc3n1)c(=O)n2C
inactive: Potency [2] | Potency [3] | Potency [10] | Potency [11]

CC(=O)O[C@]1(C(C)=O)CC[C@@H]2[C@@H]3C[C@H](C)C4=CC(=O)CC[C@]4(C)[C@H]3CC[C@@]21C
inactive: Potency [7]
active: Potency [12] 20.9 µM | Potency [2] 23.5 µM | Potency [6] 14.8 µM | Potency [10] 20.9 µM

CC1CCC(C(=O)N(c2cc(C#CC(C)(C)C)sc2C(=O)O)C2CCC(O)CC2)CC1 (configuration not stated)
inactive: Potency [12] | Potency [4]
active: Potency [6] 26.4 µM | Potency [3] 20.9 µM

COC1CCC(N(C(=O)C2CCC(C)CC2)c2cc(C3=CCCCC3)sc2C(=O)O)CC1 (configuration not stated)
inactive: Potency [12] | Potency [9] | Potency [4] | Potency [11]
active: Potency [2] 23.5 µM | Potency [13] 20.9 µM | Potency [6] 14.8 µM | viability (% of DMSO control) [7] 89.9% | Potency [8] 23.5 µM
